An excerpt weighted towards active compounds, which were near 12% of everything screened.
PLK1 PBD block = inhibitors of human PLK1 polo-box domain binding; P53350; Plk1 PBD binding of FITC phosphopeptide, fluorescence polarization; Potency, µM, for inactives: max response, negative = inhibition, hits mostly inhibitors; 2.8% of 360,000 active; AID 720504; further: series mostly up to about 57 µM; nearly all actives have a fitted effect of over 65% in size
Target sequence (P53350 whole entry, looked up, the tested form may be a part): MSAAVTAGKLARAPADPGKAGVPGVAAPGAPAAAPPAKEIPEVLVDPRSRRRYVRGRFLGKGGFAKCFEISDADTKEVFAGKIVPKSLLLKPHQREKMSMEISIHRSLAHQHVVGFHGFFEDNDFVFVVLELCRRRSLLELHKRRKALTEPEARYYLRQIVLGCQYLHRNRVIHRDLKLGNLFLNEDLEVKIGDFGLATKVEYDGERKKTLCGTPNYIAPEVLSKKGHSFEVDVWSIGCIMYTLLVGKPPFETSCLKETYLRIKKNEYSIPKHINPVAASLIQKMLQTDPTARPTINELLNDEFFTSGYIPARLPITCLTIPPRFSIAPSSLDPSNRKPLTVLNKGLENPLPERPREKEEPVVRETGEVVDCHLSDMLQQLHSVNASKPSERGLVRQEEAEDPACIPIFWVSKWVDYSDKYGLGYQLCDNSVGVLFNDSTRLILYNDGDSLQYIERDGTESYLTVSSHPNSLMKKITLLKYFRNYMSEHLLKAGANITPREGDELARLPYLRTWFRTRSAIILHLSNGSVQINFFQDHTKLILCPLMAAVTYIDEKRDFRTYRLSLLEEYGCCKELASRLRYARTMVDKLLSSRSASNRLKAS
Sfp inh = Sfp phosphopantetheinyl transferase inhibition; Biochemical Sfp PPTase activity, qHTS; Potency, µM, without a hit: largest response in the series, negative = inhibition, most hits filed as inhibitors; 3.5% of 310,000 active; AID 1490;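 further: the enzyme is Sfp with the accession as filed and its product quenches rhodamine fluorescence; 0% = enzyme reaction without inhibitor and -100% = no enzyme wells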
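Sfp 15 nM + cpd, 15 min RT; start w/ rhodamine-CoA 5 uM, BHQ-2-YbbR 12.5 uM (final); 50 mM Hepes pH 7.6, 10 mM MgCl2, 0.01% NP-40, 0.01% BSA; read 525/598 nm at 0 and 30 min.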
ALDH1A1 inh = inhibitors of human aldehyde dehydrogenase 1A1. P00352. Purified ALDH1A1, NADH fluorescence, propionaldehyde substrate. Potency, µM (highest dose often 75.3 µM), inactives show at the highest dose activity, negative = inhibition, most hits filed as inhibitors. 7.3% of 220,000 active; active means well fitted inhibition curve with a large enough effect, not every such curve was filed as active; inconclusive means small, poorly fitted or top-dose-only effect, or another doubt; inactive means no such curve, though single readings can be large or run the other way;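 further: plate controls were no enzyme wells and a reference inhibitor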
VP16 counter = inhibits Gal4-VP16 luciferase reporter, ROR gamma counter-screen. Drosophila S2 Gal4-VP16 UAS-luciferase, luminescence, 20 h. Potency, µM (titrated, usually from 53.6 µM), inactives show at the highest dose activity, negative = inhibition, usual class: inhibitors. 3.5% of 310,000 active. AID 2546;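 further: Gal4-VP16 expression switched on by copper sulfate through the metallothionein promoter; nearly all actives have a fitted effect of over 50% in size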
RORg inh = blocks mouse ROR gamma transcriptional activity | P51450 | Drosophila S2 Gal4-RORgamma UAS-luciferase reporter, 20 h | Potency, µM (top dose mostly 53.6 µM), without a hit: top-dose activity change, negative = inhibition, most hits filed as inhibitors | 5.4% of 310,000 active; further: nearly all actives have a fitted effect of over 60% in size
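Luciferase reporter read in Schneider cells carrying Gal4-RORγ (mouse) and UAS-Photinus luciferase; cells given compound 1 h before 700 uM copper sulfate induction, then incubated 20 h at ambient temperature.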
Starred values were filed as active, the others as inactive; [ ] = remark or other dose. Unless noted, the call rests on the fitted dose curve; in most records, active means well fitted curve in the direction sought with a large enough effect; inconclusive means small, poorly fitted or top-dose-only effect, or another doubt; inactive means no such curve, though single readings can be large; an effect the other way counts as inactive or inconclusive. Unless noted, on the % scale 0 is the no-effect control and ±100 the full control effect; potency means the concentration at half of the fitted maximal effect.

Cc1ccc2[nH]c(=O)c(CN(CCc3ccccc3)C(c3nnnn3Cc3ccco3)C(C)C)cc2c1 (centres undefined) was read as PLK1 PBD block -3.0%, Sfp inh 17.8µM*, VP16 counter -3.9% and RORg inh 36.1%.
C=CCOCCN1C(=O)C2C3C=CC(C2C1=O)C1C2C(=O)N(CCOCC=C)C(=O)C2C31 (centres undefined) was read as PLK1 PBD block inconclusive, Sfp inh 1.8%, ALDH1A1 inh 14.1µM*, VP16 counter 3.0% and RORg inh -10.3%.
C/C(=N/O)[C@@H]1C[C@H](CC(=O)O)C1(C)C was read as ALDH1A1 inh 0.6%[13.5 µM].
For O=C(CCc1ccccc1)N/N=C/c1cc(Br)ccc1O the results were PLK1 PBD block 0.8%, Sfp inh 11.9%, ALDH1A1 inh -1.5%, VP16 counter -13.4% and RORg inh 2.4%.
For O=c1[nH]c2ccc(Cl)cc2c(=O)n1Cc1ccco1 the results were PLK1 PBD block -12.6%, Sfp inh 25.1%, ALDH1A1 inh inconclusive, VP16 counter inconclusive and RORg inh inconclusive.
COc1cccc([C@@H]2Oc3ccc(OC)cc3/C(=N/OC[C@@H](O)COCc3ccco3)[C@@H]2O)c1 was read as Sfp inh 1.8%, ALDH1A1 inh -7.3%[13.5 µM], VP16 counter -0.2%[10 µM] and RORg inh -11.6%[10 µM].
For O=C(CN1CCN(Cc2ccccc2)CC1)NCCNc1ccc([N+](=O)[O-])cn1 the results were PLK1 PBD block -8.0%, Sfp inh 10.6%, ALDH1A1 inh 9.46µM*, VP16 counter 8.6% and RORg inh 6.1%.
`CN1C(=O)C(O)(CC(=O)c2ccc3c(c2)OCO3)c2ccccc21` (centres undefined) gave PLK1 PBD block -3.2%, Sfp inh 3.0%, ALDH1A1 inh -0.1% and RORg inh -23.7%[0.365 µM].
`Fc1ccc(-n2cc(-c3ccccc3)c3c(N4CCOCC4)ncnc32)cc1` gave PLK1 PBD block -9.2%, Sfp inh -14.4%, ALDH1A1 inh inconclusive, VP16 counter -14.9% and RORg inh 9.5%.
For CCn1cc(C2=NC(C(C)C)CO2)c2ccccc21 (centres undefined) the results were PLK1 PBD block -13.5%, Sfp inh 19.3%, ALDH1A1 inh -15.0%, VP16 counter inconclusive and RORg inh 10µM*.
CCC(c1nc2ccccc2[nH]1)n1c(=O)c(-c2ccccc2)nc2ccccc21 (centres undefined) was read as PLK1 PBD block -6.4%.
Cc1cnc(CNC(=O)C2(C)CCCN2CC(C)C)cn1 (centres undefined) was read as PLK1 PBD block -3.0%.
For COc1ccc2nc(N=Nc3ccc(N(C)C)cc3)sc2c1 the results were PLK1 PBD block -7.8%, Sfp inh -0.9%, ALDH1A1 inh 3.7%, VP16 counter 1.41µM* and RORg inh 14.1µM*.
`Cc1cc(/C=C2\C(=N)N3N=C(c4ccco4)SC3=NC2=O)c(C)n1Cc1ccccc1` gave PLK1 PBD block 26.7µM*, Sfp inh inconclusive, ALDH1A1 inh inconclusive, VP16 counter 5.1% and RORg inh -43.9%.
For Cc1ccc2oc(Nc3nc(-c4ccccc4)cc(=O)[nH]3)nc2c1 the results were PLK1 PBD block -9.6%, Sfp inh -16.4%, ALDH1A1 inh -2.5%, VP16 counter -14.0% and RORg inh 2.82µM*.
`COc1ccc(OC)c(NC(=S)NCc2ccco2)c1` gave PLK1 PBD block -6.6%.
`Cc1ccc2nc(-c3cccnc3)cc(C(=O)N3CCN(c4ccc([N+](=O)[O-])cc4)CC3)c2c1` gave PLK1 PBD block -6.9%, Sfp inh 11.6%, ALDH1A1 inh 8.91µM*, VP16 counter -1.6% and RORg inh 0.8%.

Bioassay records: PubChem, National Center for Advancing Translational Sciences (NCATS)
